Screening results from PubChem BioAssay.
IDE cell inh: inhibitors of human insulin-degrading enzyme in cells; HEK cells, FAbetaB cleavage, fluorescence polarization; inhibition, % at 5.59 µM; 320,000 tested, 0.41% active;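 active = percent inhibition above the average of all tested compounds plus 3 SD, set per screening campaign, cut at about 16% in these data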;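 also: IDE supplied by intact live HEK cells; FP after avidin binding of uncleaved biotin substrate so inhibition keeps polarization high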
LANA-H2B inh: blocks KSHV LANA binding to histone H2A/H2B; cell-free LANA-H2A/H2B peptide, fluorescence polarization; inhibition, % (concentration not given with the values); 320,000 tested, 0.6% active; AID 2629; in the data active = inhibition mostly above about 10%, no sharp cut-off; inactive = mostly below about 6.7%
IDE cell activ: activators of human insulin-degrading enzyme in cells; P14735; HEK cells, FAbeta-B cleavage, fluorescence polarization; 0% vehicle, 100% cell-free pure enzyme wells; activation, % at 5.96 µM; 340,000 tested, 0.073% active;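 active = activation above the mean of all tested compounds plus 3 SD, set per screening campaign, cut at about 17% in these data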
HDAC3 inh: human HDAC3 inhibition; O15379; recombinant HDAC3, fluorogenic peptide/trypsin coupled, fluorescence; inhibition, % at 8.3 µM; 320,000 tested, 0.15% active; AID 2718; in the data active = inhibition above about 26%, passing the limit was not always enough
Each line names hits and unclear results; the compound was inactive in the other large screens; ! = not confirmed by another sample. In the library only some 1.1% were active in any assay of this set; here they are far more common.

CCCS(=O)(=O)N1CCCC(C(=O)Nc2ccc3c(c2)CCC3)C1 (stereo not drawn)	none
COc1ccc(NC(=O)CSc2nccn2Cc2ccco2)cc1	none
CNc1nc(-c2ccc(S(=O)(=O)N3CCCCC3)cc2)cs1	LANA-H2B inh 15.4
C[C@H](CO)N1C[C@H](C)[C@@H](CN(C)Cc2ccncc2)Oc2ccc(NC(=O)CCCCCC(=O)Nc3ccccc3N)cc2C1=O	HDAC3 inh 89.9
O=S(=O)(NCCc1ccncc1)c1ccc(S(=O)(=O)N2CCCCCC2)cc1	none
Nc1ccc(-c2nc3ccc(N)cc3[nH]2)cc1	none
COc1ccc(C2CC(=O)N3CN(c4ccc(C)c(Cl)c4)CSC3=C2C#N)cc1 (stereo not drawn)	HDAC3 inh 51.2
CCCCNC(=S)N1CCN(c2nc3ccccc3s2)CC1	IDE cell inh 19.3
O=C1/C(=C/c2cccc(O)c2)SC(=S)N1CC1CCCO1 (stereo not drawn)	none
CC1(C)O[C@@H]2C[C@H]3[C@@H]4CCC5=CC(=O)C=C[C@]5(C)[C@@]4(F)[C@@H](O)C[C@]3(C)[C@]2(C(=O)CO)O1	none
Cc1nn(C)c(Sc2ccccn2)c1[N+](=O)[O-]	none (no result: IDE cell activ)
CCN(C[C@H]1N[C@@](C)(C(=O)OC)[C@H]2C(=O)N(C)C(=O)[C@@H]12)C(=O)c1ccc(C)cc1	LANA-H2B inh 67.1
C[C@H](NC(N)=O)C(=O)Nc1ccc(OCc2ccccc2)cc1	LANA-H2B inh 12
CCOC(=O)c1c(C)[nH]c(C(=O)COC(=O)[C@H](C)NC(=O)c2ccccc2Cl)c1C	none (no result: HDAC3 inh)
O=C1OC(c2ccccc2)=N/C1=C\C=C\c1ccco1	HDAC3 inh 41.4
COC(=O)C1=C(C)NC(=O)NC1c1ccc(-c2ccc(Cl)cc2)o1 (stereo not drawn)	HDAC3 inh 44.7
C=CC[C@H](CC(=O)N[C@H](CO)Cc1ccccc1)C(=O)N[C@@H](COC(=O)[C@H](CC=C)CC(=O)OC(C)(C)C)Cc1c[nH]c2ccccc12	HDAC3 inh 44.3
COc1ccc(OC)c(C2CC(=O)N3CN(c4ccccc4)CSC3=C2C#N)c1 (stereo not drawn)	HDAC3 inh 53.7
N#C/C(=C\c1ccncc1)c1ccccn1	none
Cn1nc(C(=O)N2CCC(C(N)=O)CC2)c2c1-c1ccccc1SC2	none
CCN(C[C@H]1N[C@@](Cc2ccccc2)(C(=O)OC)[C@H]2C(=O)N(C)C(=O)[C@@H]12)S(=O)(=O)c1ccc(OC(F)(F)F)cc1	none
COC(=O)c1ccccc1-c1c2ccc(=N)cc-2oc2cc(N)ccc12	LANA-H2B inh 192.2, IDE cell activ 39.2
CCN(CC)C1=C(Cl)C(=O)C(Cl)C12OCCO2 (stereo not drawn)	LANA-H2B inh 12.4 (no result: IDE cell activ)
CC(C)C[C@@H](CC#N)N1CCN(Cc2ccccc2)CCC1=O	none
CCc1nc(SCC(=O)c2ccc3c(c2)OCCO3)c2ccccc2n1	HDAC3 inh 34.2
CNCCC(Oc1ccc(C(F)(F)F)cc1)c1ccccc1 (stereo not drawn)	LANA-H2B inh 13.3
CC(C)c1onc(C(=O)N2CCN(c3ccc(F)cc3)CC2)c1[N+](=O)[O-]	none
CCOC(=O)C(=O)/C(=C\N(C)C)c1onc(-c2c(F)cccc2Cl)c1C(=O)OC	none
Cc1cccc(C)c1NC(=O)CN(C)C(C)C(=O)NCC(=O)Nc1ccc(F)c(F)c1F (stereo not drawn)	LANA-H2B inh 187
COc1cc(/C=C(\C#N)c2nc3ccccc3s2)ccc1OCC(=O)Nc1ccccc1	IDE cell inh 28.0
Cc1cc(N)c2cc(NC(=O)/C=C/c3ccccc3Cl)ccc2n1	IDE cell activ 28.3
C=C(C)COc1ccc(-c2n[nH]c(C)c2-c2ccc(OC)c(OC)c2)c(O)c1	none (no result: HDAC3 inh)
Cc1ccc(-n2nnnc2SCC(=O)c2c(N)n(C3CC3)c(=O)[nH]c2=O)cc1	LANA-H2B inh 17
COc1cccc(C2CC(c3ccc(Cl)cc3Cl)Nc3nc(N)nn32)c1 (stereo not drawn)	LANA-H2B inh 10.0
CC1(C)O[C@@H]2C[C@H]3[C@@H]4C[C@H](F)C5=CC(=O)C=C[C@]5(C)[C@@]4(F)[C@@H](O)C[C@]3(C)[C@]2(C(=O)CO)O1	LANA-H2B inh 34!
